# Assay results: PubChem BioAssay (NCATS)
# Inconclusive results are not listed. Values without a mark were called inactive. Calls of active or inactive are those of the source. Calls follow the shape of the dose curve; as a rule, active = well fitted inhibition curve with a large enough effect; inconclusive = small, poorly fitted or top-dose-only effect; inactive = flat fitted curve, though single readings scatter.
# Target: Voltage-gated inwardly rectifying potassium channel KCNH2 (Homo sapiens) (UniProt Q12809)
# Experiment: qHTS Assay for Small Molecule Inhibitors of the Human hERG Channel Activity (AID 588834);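 also: lower thallium flux fluorescence means stronger hERG block; nearly all actives have a fitted effect of over 50% in size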; as to activity change, negative = inhibition: top concentration of the series differs between compounds
# Details: U2OS BacMam hERG, FluxOR thallium flux fluorescence; series mostly up to 46.1 µM; activity change, negative = inhibition: at the top concentration
# Method in brief: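 U2OS cells BacMam-transduced with hERG, 2000 cells/well, compound ~10 min at 37 °C before stimulation buffer. FluxOR thallium flux fluorescence read kinetically on FDSS; decrease indicates block; AC50 from Hill fits.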
# % is scaled to controls: 0 for no effect and ±100 for the full control effect; potency is read from the fitted curve at half-maximal effect.
# Voltage-gated inwardly rectifying potassium channel KCNH2 (Homo sapiens), sequence (Q12809 whole entry, looked up): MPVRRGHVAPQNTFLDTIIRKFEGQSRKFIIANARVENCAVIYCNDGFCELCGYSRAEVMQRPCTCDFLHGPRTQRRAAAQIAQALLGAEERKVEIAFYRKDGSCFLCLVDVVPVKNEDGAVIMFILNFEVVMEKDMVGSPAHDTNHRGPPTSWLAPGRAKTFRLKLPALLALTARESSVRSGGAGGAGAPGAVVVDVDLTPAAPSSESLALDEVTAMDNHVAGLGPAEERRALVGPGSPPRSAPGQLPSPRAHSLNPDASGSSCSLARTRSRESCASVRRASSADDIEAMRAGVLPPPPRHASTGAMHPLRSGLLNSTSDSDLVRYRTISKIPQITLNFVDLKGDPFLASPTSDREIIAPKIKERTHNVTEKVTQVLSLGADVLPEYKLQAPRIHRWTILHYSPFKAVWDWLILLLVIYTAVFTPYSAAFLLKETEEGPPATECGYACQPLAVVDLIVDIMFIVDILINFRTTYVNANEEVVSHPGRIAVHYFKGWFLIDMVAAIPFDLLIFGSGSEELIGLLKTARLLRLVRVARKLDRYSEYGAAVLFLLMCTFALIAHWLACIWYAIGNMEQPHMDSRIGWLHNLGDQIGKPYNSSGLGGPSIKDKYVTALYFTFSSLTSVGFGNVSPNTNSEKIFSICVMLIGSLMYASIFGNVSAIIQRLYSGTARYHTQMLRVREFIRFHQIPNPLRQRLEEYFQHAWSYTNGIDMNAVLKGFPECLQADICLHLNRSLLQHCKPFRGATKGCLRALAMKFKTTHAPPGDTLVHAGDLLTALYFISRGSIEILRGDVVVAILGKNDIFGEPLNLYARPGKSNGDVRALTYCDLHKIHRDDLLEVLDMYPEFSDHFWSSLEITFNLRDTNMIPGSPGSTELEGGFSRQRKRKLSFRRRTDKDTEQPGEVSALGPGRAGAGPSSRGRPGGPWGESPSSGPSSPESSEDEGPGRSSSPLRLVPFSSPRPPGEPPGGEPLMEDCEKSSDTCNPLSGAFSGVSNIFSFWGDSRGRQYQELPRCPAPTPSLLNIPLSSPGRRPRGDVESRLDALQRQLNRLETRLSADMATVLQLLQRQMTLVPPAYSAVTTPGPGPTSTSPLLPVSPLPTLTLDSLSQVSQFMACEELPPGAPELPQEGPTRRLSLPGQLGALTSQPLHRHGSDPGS
Structure (SMILES),"activity change, negative = inhibition",Potency
O=[N+]([O-])c1cc(I)c(O)c(I)c1,-15.6%,
CCC1(c2ccccc2)C(=O)NC(=O)N(C)C1=O (stereo not drawn),9.73%,
O=C(NC(=O)c1c(F)cccc1F)Nc1ccc(Cl)c(Oc2ncc(C(F)(F)F)cc2Cl)c1,1.04%,
COc1ccc2c3c1O[C@H]1C(=O)CC[C@H]4[C@@H](C2)N(C)CC[C@]314,5.08%,
Clc1ccc(C2(Cn3cncn3)OCCO2)c(Cl)c1,21.3%,
COC([CH2][Hg])CNC(=O)c1ccccc1OCC(=O)O (stereo not drawn),17.4%,
CNC(C)C(O)c1ccc(O)cc1 (stereo not drawn),,inactive
C=CCC1(C(C)CCC)C(=O)N=C(S)NC1=O (stereo not drawn),-5.95%,
CCCC(C)(COC(N)=O)COC(=O)NC1CC1 (stereo not drawn),0.412%,
COc1ccc(OC)c(C(O)C(C)N)c1 (stereo not drawn),5.62%,
CN1CCCC(=C(c2cccs2)c2cccs2)C1,,8.91 µM (active)
O=C1CC[C@@]2(O)C3Cc4ccc(O)c5c4C2(CCN3CC2CC2)[C@H]1O5 (stereo partly drawn),,11.2 µM (active)
CCCCNCC(O)c1ccc(O)cc1 (stereo not drawn),4.49%,
C#CC(C)(O)CC (stereo not drawn),10.4%,
CC(C)(O)C1C2OC(=O)C1C1(O)CC3OC34C(=O)OC2C14C (stereo not drawn),1.48%,
CC[N+](C)(CC)CCOC(=O)C(O)(c1ccccc1)c1ccccc1,1.71%,
O=c1[nH]cc(N(CCCl)CCCl)c(=O)[nH]1,11.7%,
Cn1sc(Cl)cc1=O,6.44%,
CCC1(c2ccccc2)C(=O)NC(=O)NC1=O,5.96%,
Oc1cccc[c]1[Hg][Cl],,20 µM (active)
Clc1ccc(Cl)cc1,-13.7%,
CCC1(C)CC(=O)NC(=O)C1,-2.2% [at 20.6 µM],
O=C(CCl)c1ccc(Oc2ccc(C(=O)CCl)cc2)cc1,1.33%,
